Among the data in PubChem BioAssay AID588727 (Southern Research Specialized Biocontainment Screening …, 2011) are inhibition values, retold here.

SMILES strings stand for the structures. The whole screen tested about 350,000 compounds, of which about 450 (0.13%) were called active. The list is a sample of the results. Measured potencies and affinities stand elsewhere. Values without a mark were called inactive. The rule behind the calls is not given here.

Usually inhibition stands for how much of the control response was suppressed.

The nature of the assay: inhibitors of VEEV TC-83 cytopathic effect, confirmation, Vero cells (AID 588727). Conditions: VEEV TC-83 cytopathic effect inhibition, at 20 µM; active compounds read high unless noted.
In the case of `CCOC(=O)Cn1c(S(=O)(=O)Cc2cccc(F)c2)nc(-c2ccccc2)c1-c1ccccc1`, the inhibition was 3.2%.

Turning to `CCOC(=O)Cn1c(S(=O)(=O)Cc2ccc(F)cc2)nc(-c2ccccc2)c1-c1ccccc1`, the inhibition is 5.03%.

For `C#CCn1c(S(=O)(=O)Cc2ccc(OC)cc2)nc(-c2ccccc2)c1-c1ccccc1`, the inhibition is 0.79%.

On to `C#CCn1c(S(=O)(=O)Cc2ccccc2Cl)nc(-c2ccccc2)c1-c1ccccc1`, for which the inhibition was 1.45%.

As for `COC(=O)c1ccccc1-c1ccc(/C=N/Nc2nc(N3CCCC3)nc(N3CCCC3)n2)o1`, the inhibition was 9.1%.

Turning to `COc1ccc(S(=O)(=O)N2CCCc3ccccc32)cc1OC`, the inhibition result was “inactive”.

For `Cc1c(OCC(=O)N(C)C)ccc2c(-c3ccccc3)cc(=O)oc12`, the inhibition was 2.42%.

For `Cn1cccc1C(=O)NC(=O)COC(=O)c1ccc(S(C)(=O)=O)cc1`, the inhibition was 1.82%.

Regarding `CCOC(=O)c1cc(-c2ccccc2)sc1NC(=O)C(C)(C)C`, the inhibition is 0.72%.

Consider `O=C(Nc1sc(-c2ccccc2)cc1C(=O)O)c1ccccc1`, for which the inhibition entry is “inactive”.

Turning to `COC(=O)C1=C(CSCc2ccccc2)NC(=O)NC1c1cc(C)ccc1C` (centres undefined), the inhibition was 1.95%.

As to `CNC(=S)Nc1ccc(-c2nc3ccc(C)cc3s2)cc1`, the inhibition was 5.72%.

In the case of `CCC(C)(C)NC(=S)Nc1ccc(-c2nc3ccc(C)cc3s2)cc1`, the inhibition is 1.78%.

Turning to `CCOC(=O)c1c(C)oc(NC(=O)CCl)c1C(=O)OCC`, the inhibition is 1.19%.

In the case of `Cc1cc(C(=O)Nc2c(C)nn(Cc3ccccc3Cl)c2C)no1`, the inhibition was 1.51%.

As to `Cc1nn(Cc2ccc(Cl)cc2)c(C)c1NC(=O)c1cc(C(C)C)on1`, the inhibition is 0.91%.

Take `CNC(=O)c1cc(S(=O)(=O)Nc2ccc3c(c2)OCCO3)ccc1C`: the inhibition was 0.34%.

For the compound `C#CCOCCOCCOCCNc1nc(OC)nc(N2CCN(C(=O)[C@H](CCC(=O)O)n3cc(C(N)CO)nn3)CC2)n1` (some centres undefined), the inhibition was 1.77%.

Consider `CN1CCN(CC(=O)Nc2cc(N3CCOCC3)ccc2[N+](=O)[O-])CC1`, for which the inhibition was 0.32%.

Turning to `Cc1c(CCO)c(=O)[nH]n1S(=O)(=O)c1ccc(F)cc1`, the inhibition result was “inactive”.

For the compound `Cc1c(CCO)c(=O)[nH]n1C(=O)c1ccc(F)cc1`, the inhibition was 0.71%.

Take `CN1C(=O)C2(NCCc3c2[nH]c2ccccc32)c2ccccc21` (centres undefined): the inhibition is 1.48%.

As to `CC1=CC(C)(C)N2C(=O)C3(NCCc4c3[nH]c3ccccc43)c3cccc1c32` (centres undefined), the inhibition was 0.24%.

Take `Cn1cc([N+](=O)[O-])c(C(=O)Nc2ccc(C(=O)N3CCCCC3)cc2)n1`: the inhibition was 10.8%.

With `Cn1ncc([N+](=O)[O-])c1C(=O)Nc1ccc(C2CCCCC2)cc1`, the inhibition was 2.86%.

Regarding `CCn1cc([N+](=O)[O-])c(C(=O)Nc2ccn(C34CC5CC(CC(C5)C3)C4)n2)n1`, the inhibition was 0.69%.

On to `Cc1nn(C)c(C(=O)Nc2ccn(C34CC5CC(CC(C5)C3)C4)n2)c1[N+](=O)[O-]`, for which the inhibition was 0.3%.

Regarding `CCOc1ccc(S(=O)(=O)N2CCCCC2)cc1NC(=O)C1=COCCO1`, the inhibition is 10.1%.

For `O=C1NC2=C(C(=O)CCC2)C(c2ccc([N+](=O)[O-])cc2)N1` (centres undefined), the inhibition result was “inactive”.

`COc1ccc(N2CCN(C(=O)c3cccc(S(=O)(=O)N4CCc5ccccc54)c3)CC2)cc1`: the inhibition was 4.71%.

In the case of `CC(=O)N1CCN(C(=O)c2cccc(S(=O)(=O)N3c4ccccc4CC3C)c2)CC1` (centres undefined), the inhibition result was “inactive”.

With `COc1ccccc1N1CCN(C(=O)c2cccc(S(=O)(=O)N3c4ccccc4CC3C)c2)CC1` (centres undefined), the inhibition was 5.41%.

Regarding `O=C(c1cccc(S(=O)(=O)N2CCc3ccccc32)c1)N1CCOCC1`, the inhibition is 1.59%.

On to `NS(=O)(=O)c1ccc(CNC(=O)c2cccc(S(=O)(=O)N3CCc4ccccc43)c2)cc1`, for which the inhibition is 2.16%.

With `COc1cc2c(cc1OC)CN(C(=O)c1cccc(S(=O)(=O)N(C)C)c1)CC2`, the inhibition is 1.42%.

For the compound `CN(CC(=O)Nc1ccccc1Br)C(=O)c1cccc(S(=O)(=O)N2CCc3ccccc32)c1`, the inhibition was 7.03%.

`O=C(c1cccc(S(=O)(=O)N2CCc3ccccc32)c1)N1CCc2ccccc2C1`: the inhibition was 6.28%.

On to `CC(C)OC(=O)CSc1nnc(CNc2ccc(Cl)cc2)n1Cc1ccccc1`, for which the inhibition entry is “inactive”.

For `Cc1cc(/N=C/C=C2/N(C)c3ccccc3C2(C)C)n(CCC#N)n1`, the inhibition was 1.39%.

Regarding `CC(=O)Nc1c2c(nn1-c1cccc(Cl)c1)CS(=O)(=O)C2`, the inhibition entry was “inactive”.

With `O=C(COC(=O)/C=C/c1ccc(F)cc1)NC1CCCC1`, the inhibition is 2.24%.

Regarding `Cn1nnnc1Sc1ncnc2scc(-c3ccc(C(F)(F)F)cc3)c12`, the inhibition entry was “inactive”.

In the case of `CCCCCC1CC(CC(=O)Nc2ccc([N+](=O)[O-])cc2)OC1=O` (centres undefined), the inhibition result was “inactive”.

Consider `NC(=NC1CCCCC1)c1ccc(Cl)cc1`, for which the inhibition is 0.26%.

`CCCCn1c(=O)[nH]c(=O)c2c1nc(CN(C)Cc1cccc(OC)c1OC)n2CCC`: the inhibition is 6.28%.

As to `CCCCCC(=O)N1C[C@@H](n2cc(COC(=O)c3ccccc3)nn2)[C@H](O)C[C@@H]1c1ccc(OC)cc1`, the inhibition was 0.24%.

Regarding `Cc1cccc(-n2ncc3c(N4CC(C)CC(C)C4)ncnc32)c1` (centres undefined), the inhibition is 1.8%.

Turning to `Cc1cccc(C(=O)NCCNC(=O)c2cccc(C)c2)c1`, the inhibition result is “inactive”.

Turning to `CNC(=O)C1=C(C)Nc2nc3ccccc3n2C1c1ccc(F)cc1` (centres undefined), the inhibition was 0.17%.

Consider `O=C(CC(=O)c1cccc([N+](=O)[O-])c1)Nc1ccccc1Cl`, for which the inhibition entry is “inactive”.

Consider `Cc1ccc(S(=O)(=O)N2C[C@@H](C)[C@]3(C2)[C@H](O)[C@H](OC(=O)NC2CC2)C[C@H]2C(=O)N(c4ccccc4)C(=O)[C@H]23)cc1`, for which the inhibition is 11.5%.

Take `Cc1ccc(S(=O)(=O)N2C[C@@H](C)[C@]3(C2)[C@H](O)[C@H](OC(=O)NCc2ccccc2)C[C@H]2C(=O)N(c4ccccc4)C(=O)[C@H]23)cc1`: the inhibition is 5.33%.

`COCCNC(=O)CN(c1ccc(OC)c(OC)c1)S(=O)(=O)c1ccc(C)cc1`: the inhibition is 1.04%.

On to `COC(=O)c1ccc(-n2c(C)cc(C(=O)COC(=O)CNS(=O)(=O)c3ccc(C)cc3)c2C)cc1`, for which the inhibition was 0.63%.

Consider `CCC(CC)c1nnc(NC(=O)c2c(C)nn(Cc3ccccc3Cl)c2C)s1`, for which the inhibition was 7.55%.

Turning to `CC(=O)Nc1ccc(NC(=O)c2c(C)nn(Cc3ccccc3Cl)c2C)cc1`, the inhibition result was “inactive”.

On to `CC1CC(=O)N(C)c2cc([N+](=O)[O-])ccc2N1` (centres undefined), for which the inhibition is 1.14%.

As for `COC(=O)c1cccc(NC(=S)N2CCOCC2)c1`, the inhibition was 0.95%.

As for `CCCCCC(=O)N1C[C@@H](n2cc(COC(=O)c3ccccc3)nn2)[C@H](O)C[C@@H]1c1ccccc1`, the inhibition entry was “inactive”.

Regarding `c1ccc(-c2nc3c([nH]2)CCc2nonc2-3)cc1`, the inhibition is 2.3%.

Regarding `COn1c(-c2ccccc2)nc2c1CCc1c-2no[n+]1[O-]`, the inhibition was 5.93%.

Turning to `Cc1ccccc1CC(=O)c1ccc(O)c(C)c1O`, the inhibition is 5.23%.

For `CCc1ccc(NC(=O)CS(=O)CC(=O)Nc2ccc(-n3cnnn3)c(C)c2)cc1` (centres undefined), the inhibition is 2.1%.

Consider `CCOc1ccc(/C=C/c2nc(C#N)c(NCCCOC)o2)cc1`, for which the inhibition was 6.2%.

With `CCNc1oc(/C=C/c2ccc(OCC)cc2)nc1C#N`, the inhibition was 6.65%.

With `CC1=C(C(=O)Nc2ccccn2)C(c2ccc(Br)cc2)NC(=S)N1` (centres undefined), the inhibition is 2.92%.

With `O=C(O)c1ccccc1Nc1ccc([N+](=O)[O-])cc1C(=O)O`, the inhibition result is “inactive”.

For `O=C(O)c1cc([N+](=O)[O-])ccc1Nc1ccccc1`, the inhibition was 0.6%.

Regarding `O=C(Nc1cccnc1)c1cccnc1Cl`, the inhibition was 0.62%.

Take `CCOc1ccc(C(=O)Nc2ccc(N3CCN(C)CC3)cc2)cc1`: the inhibition was 2.08%.

Consider `CCCCOc1ccc(C(=O)Nc2ccc(N3CCN(C(C)=O)CC3)cc2)cc1`, for which the inhibition was 3.29%.

In the case of `CCc1ccc(NC(=O)CC2C(=O)N(c3cccc(OC)c3)C(=O)N2CCOC)cc1` (centres undefined), the inhibition is 1.82%.

For the compound `Cc1cccc(N(Cc2ccccc2)C(=O)CSC(C)C(=O)Nc2cc(C)on2)c1` (centres undefined), the inhibition was 7.94%.

Regarding `Cc1cc(NC(=O)C(C)SCC(=O)OCC(=O)N(Cc2ccccc2)C(C)(C)C)no1` (centres undefined), the inhibition is 1.5%.

`CCOC(=O)Cn1cc(C(=O)C2CC2)c2ccccc21`: the inhibition was 1.2%.

With `COc1cccc(-n2c(CN3CCN(c4ccccc4)CC3)nc3ccc([N+](=O)[O-])cc3c2=O)c1`, the inhibition is 2.74%.

For the compound `O=c1c2cc([N+](=O)[O-])ccc2nc(CN2CCN(c3ccccn3)CC2)n1-c1ccccc1F`, the inhibition was 1.21%.

For `CCC(CC)N1CCN(Cc2nc3ccc([N+](=O)[O-])cc3c(=O)n2-c2ccccc2F)CC1`, the inhibition was 22.2%.

As to `COc1cccc(-n2c(CN3CCOCC3)nc3ccc([N+](=O)[O-])cc3c2=O)c1`, the inhibition was 7.79%.

With `COc1cc(NC(=O)c2sc3ncn(CC(=O)N4CCCCC4C)c(=O)c3c2C)cc(OC)c1OC` (centres undefined), the inhibition was 11.6%.

Regarding `Cc1ccc(CN2CC(C(=O)NNC(=O)c3ccc(F)cc3)CC2=O)cc1` (centres undefined), the inhibition entry was “inactive”.

Regarding `COCCCNC(=O)c1cc(-c2cccnc2)nc2ccccc12`, the inhibition entry is “inactive”.

As for `COCCNC(=O)COC(=O)c1cc(-c2ccc(OC)cc2)nc2ccccc12`, the inhibition was 0.73%.

For `Cc1cccc2cc(CN(CCN(C)C)C(=S)NCc3ccco3)c(=O)[nH]c12`, the inhibition is 6.74%.

For the compound `CN(C)CCN(Cc1cc2cc3c(cc2nc1Cl)OCO3)C(=O)c1ccco1`, the inhibition was 1.49%.

Turning to `CCN(CC)CCNC(=O)c1cc2c(=O)n(CC)c3ccccc3c2s1`, the inhibition was 8.46%.

As to `CC1(C)NC(=O)N(CC(O)CN2CCOCC2)C1=O` (centres undefined), the inhibition is 1.64%.

As to `Cc1cc(NC(=O)COc2ccccc2C)ccc1NC(=O)c1ccco1`, the inhibition is 2.11%.

On to `COc1ccc(S(=O)(=O)N(C)c2ccc(C(=O)Nc3cccnc3)cc2)cc1`, for which the inhibition is 8.16%.
